Measurements taken from PubChem BioAssay (NCI).
About 83,000 compounds went through this panel and 20% of them were active in at least one assay; those are over-represented in the sample as a whole.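 Plates (96-well) were seeded with cells, treated with compound at one concentration, and incubated for 48 hours before percent growth was determined.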 Values without a mark were called inactive. Calls of active or inactive are those of the source.

Each molecule was assayed on U251 CNS (assay: NCI-60 one-dose screen, 48 h (100 = growth as untreated, 0 = no growth, -100 = all killed)). Settings: 10 µM.
Procedure: Growth inhibition of the U251 human tumor cell line is measured as a screen for anti-cancer activity. Cells are grown in 96 well plates and exposed to the test compound for 48 hours. Compounds are tested at a single concentration, which is 10^-5 M for most compounds. The reported endpoint is percent growth (GI% or GIPRCNT), where numbers from 0 - 100% represent growth inhibition, and numbers from -100% - 0 represent cell death. For example, a value of 40 represents 60% growth inhibition. A value of 0 means no net growth occurred over the course of the experiment. A value of -40 indicates 40% of cells at the beginning of the experiment died by the end of the experiment. A value of -100 means all cells are dead at the end of the experiment.
NCI-60 Human Tumor Cell Lines Screen was performed using the standard one-dose NCI protocol, which is described in more detail at https://dtp.cancer.gov/discovery_development/nci-60/default.htm.
Compounds with GIPRCNT values below 10 were considered active. Activity score was based on GIPRCNT using the following formula: […]
Score is 0 for GIPRCNT values of 100 or above, 50 for GIPRCNT values of 0, and 100 for GIPRCNT values of -100.

Compound	growth
NC(=S)NN=C1CCCC1	73.2%
Nc1ncnc2[nH]ncc12	42.8%
O=[N+]([O-])c1ccc(N=Nc2ccc(O)c3ccccc23)cc1	15.4%
Nc1ccc(N)c([N+](=O)[O-])c1	107%
CC(C)CCOC(=O)c1ccccc1	97.5%
S=C1CCCCCN1	111%
Cc1cccc(CO)c1	94.5%
Nc1nc2c(c(-c3nc(N)nc4c3CCc3ccccc3-4)n1)CCc1ccccc1-2	114%
CC1=CC(=O)c2ccccc2C1=O	101%
C[N+](C)=c1ccc2nc3c(cc(Nc4ccccc4)c4ccccc43)oc-2c1	23.4%
c1ccc2c(N3CCCCC3)ncnc2c1	93%
O=C(O)c1ccnc(Br)c1	100%
COC(=O)c1ccc(NC(=O)CCl)cc1	26.2%
CCCCC(CC)COC(C)=O (stereo not given)	99.6%
CC(=O)OCC1=CC2OC(=O)C3=COC(OC4OC(CO)C(O)C(O)C4O)C1C32 (stereo not given)	101%
CCOC(=O)/C(C#N)=C/c1cccc(C)c1	98.2%
O=C(O)[C@@H]1[C@H]2C[C@H]3c4[nH]c5ccccc5c4CCN3C[C@@H]2CC[C@@H]1O	114%
C=CCNc1ccccc1	106%
CCOc1ccc(Br)cc1/C=N\N=C\c1cc(Br)ccc1OCC	103%
Cc1cc(=O)[nH]c(NN=C2CCCC2)n1	120%

Compound	growth
CC(=Nc1ccccc1)C1=C(O)C(Cc2cccc(F)c2)NC1=O (stereo not given)	10.8%
CC1CCC(C(=O)O)N1 (stereo not given)	96%
O=C(O)c1cccc([N+](=O)[O-])c1	95.7%
Oc1ccc2c(c1)OCC1(O)Cc3cc(O)c(O)cc3C21 (stereo not given)	90.7%
CCCC1(c2ccccc2)NC(=O)NC1=O (stereo not given)	113%
COC(=O)c1cc(-c2ccc(Cl)c(Cl)c2)[nH]c(=O)c1C#N	97.3%
O=C(CN1CCNCC1)N1CCOCC1	106%
CCOC(=O)c1cc(/C=C/c2ccc(Cl)cc2Cl)on1	6.71% (active)
COc1cc2c3c(n(C)c(=O)c2cc1OC)-c1cc2c(cc1C3=O)OCO2	36%
O=C(O)CSCSCC(=O)O	94.3%
Cc1cc(/C=C/c2ccc3cc(N(C)C)ccc3[n+]2C)c(C)n1-c1ccccc1	-11.9% (active)
C=CC(O)CCC (stereo not given)	92.8%
Oc1ccc(O)cc1	99.1%
COc1cc(C(=O)NC(=S)Nc2ccc3ccccc3c2)cc(OC)c1OC	102%
N#CCCc1ccc(O)cc1	96.9%
COC(=O)c1cccc(Br)c1	109%
CC(=O)OC(OC(C)=O)C1CCCO1 (stereo not given)	105%
CC1(C)N=C(N)N=C(N)N1c1ccc(Cl)cc1	31.5%
CC(C)=C(NC(=O)c1ccccc1)C(=O)O	114%
O=C(O)CCC(=O)OC(C1CO1)C(OC(=O)CCC(=O)O)C1CO1 (stereo not given)	95.7%
